Nine compounds from PubChem BioAssay (NCI) can be followed below.

Each structure is given as a SMILES string. About 83,000 compounds went through this panel and 20% of them were active in at least one assay; those are over-represented in the sample as a whole.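 Treatment: one concentration, 48 hours, 96-well format. Scoring: percent growth, with anything below 10 considered active.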 A number with no mark means an inactive call. Calls of active or inactive are those of the source.

Some test systems named below: HCT-15 colon; HT29 colon; SNB-75 CNS; SNB-19 CNS; U251 CNS; PC-3 prostate; SK-MEL-5 melanoma; UACC-62 melanoma; LOX IMVI melanoma; SK-MEL-28 melanoma; EKVX NSCLC; SN12C renal; UO-31 renal; TK-10 renal; ACHN renal; CAKI-1 renal; A498 renal; CCRF-CEM leukemia; MOLT-4 leukemia; SK-MEL-2 melanoma.
Assay in all cases: NCI-60 one-dose screen, 48 h (100 = growth as untreated, 0 = no growth, -100 = all killed)
Holding throughout (conditions): 10 µM unless noted

For `COc1cccc2c1C(=O)c1c(O)c3c(c(O)c1C2=O)C[C@@](O)(C(=O)CO)C[C@@H]3O[C@H]1C[C@H](N)[C@@H](O)[C@H](C)O1`, the growth in the experiment on HCT-15 colon is 40.5%; in the experiment on HT29 colon, -14.8% (active); in the experiment on SNB-75 CNS it was -66.2% (active); with SNB-19 CNS it was 10%; in the experiment on U251 CNS, 3.07% (active); in the experiment on PC-3 prostate it was -0.191% (active). Further, the growth was -83.1% (active) in the experiment on SK-MEL-5 melanoma; -64.4% (active) in the experiment with UACC-62 melanoma; 0.955% (active) in the experiment with LOX IMVI melanoma; -34.7% (active) in the experiment on SK-MEL-28 melanoma; 3.85% (active) in the experiment with EKVX NSCLC; 10% with SN12C renal. Also, the growth in the experiment on UO-31 renal was 11.8%; in the experiment on TK-10 renal it was 6.82% (active); with ACHN renal, -36.9% (active); with CAKI-1 renal, 25.1%; in the experiment on A498 renal it was -67.3% (active); in the experiment with CCRF-CEM leukemia, -20.5% (active). For the same compound, in the experiment on MOLT-4 leukemia, the growth is -0.0958% (active).

Consider `COc1cc(C(=O)c2cnc(-c3ccc4cc[nH]c4c3)[nH]2)cc(OC)c1OC`, for which the growth in the experiment with HCT-15 colon was 6.36% (active); with HT29 colon it was -21.6% (active); in the experiment with SNB-75 CNS, 9.22% (active); in the experiment on SNB-19 CNS, 23.1%; with U251 CNS, 10%; in the experiment on PC-3 prostate, 18%. For the same compound, the growth is -63% (active) with SK-MEL-5 melanoma; 29.4% with UACC-62 melanoma; 8.42% (active) in the experiment on LOX IMVI melanoma; 55.9% in the experiment with SK-MEL-28 melanoma; 35.8% in the experiment on SK-MEL-2 melanoma; 20.5% in the experiment on SN12C renal. For the same compound, the growth in the experiment with UO-31 renal is 11.4%; in the experiment on CAKI-1 renal, 8.22% (active); in the experiment with CCRF-CEM leukemia, 5.89% (active); in the experiment on MOLT-4 leukemia, 7.06% (active).

Regarding `CSc1nc(O)c(-c2ccccc2)c(=O)[nH]1`, the growth in the experiment on HCT-15 colon was 102%; in the experiment with HT29 colon it was 99.9%; in the experiment on SNB-75 CNS, 97.1%; in the experiment on SNB-19 CNS, 100%; in the experiment on U251 CNS, 101%; in the experiment with PC-3 prostate, 96.9%. For the same compound, the growth in the experiment on SK-MEL-5 melanoma is 101%; with UACC-62 melanoma, 93.1%; with LOX IMVI melanoma, 101%; in the experiment with SK-MEL-28 melanoma it was 101%; in the experiment on EKVX NSCLC, 94.6%; with SN12C renal it was 96.9%. For the same compound, the growth with UO-31 renal was 92%; in the experiment with TK-10 renal it was 97%; in the experiment on ACHN renal, 93.3%; in the experiment with CAKI-1 renal it was 93.6%; in the experiment with CCRF-CEM leukemia it was 102%; with MOLT-4 leukemia, 97%.

For the compound `CCCCCCCCOC(=O)c1ccc(O)c(OC)c1`, the growth is 105% with HCT-15 colon; 97.7% with HT29 colon; 78.8% in the experiment with SNB-75 CNS; 93.2% in the experiment on SNB-19 CNS; 85.8% with U251 CNS; 78% with PC-3 prostate. The growth in the experiment on SK-MEL-5 melanoma is 97.1%; with UACC-62 melanoma, 92%; with LOX IMVI melanoma, 59.3%; in the experiment with SK-MEL-28 melanoma it was 105%; in the experiment on EKVX NSCLC it was 105%; in the experiment on SN12C renal, 85.8%. Besides, the growth is 50.8% with UO-31 renal; 98.6% in the experiment on TK-10 renal; 103% in the experiment on ACHN renal; 91.9% with CAKI-1 renal; 1.05% (active) with CCRF-CEM leukemia.

With `CCCCCCC/C=C/[C@H]1O[C@]2(O)C(=O)C=C3C[C@@H](O[C@@H]4O[C@H](CO)[C@@H](O)C(O)[C@@H]4O)C[C@@H]3[C@H]2C=C1C` (some centres undefined), the growth in the experiment on HCT-15 colon was -25% (active); in the experiment with HT29 colon, -12.2% (active); in the experiment on SNB-75 CNS it was 48.4%; with SNB-19 CNS, 13%; with U251 CNS, -60.5% (active); with PC-3 prostate, -26.8% (active). Besides, the growth in the experiment on SK-MEL-5 melanoma was 6.77% (active); in the experiment on UACC-62 melanoma, -52.4% (active); in the experiment with LOX IMVI melanoma it was -76.1% (active); in the experiment on SK-MEL-28 melanoma it was -26% (active); with SK-MEL-2 melanoma, -28.5% (active); in the experiment with SN12C renal, 1.69% (active). The growth in the experiment on UO-31 renal is -88.1% (active); in the experiment with TK-10 renal it was 4.93% (active); with ACHN renal it was -4.43% (active); with A498 renal, 71.2%; in the experiment on CCRF-CEM leukemia, 9.27% (active).

Regarding `COc1cc2nc(Cc3ccc(C)cc3)[nH]c(=O)c2cc1OC`, the growth is 104% with HCT-15 colon; 107% with HT29 colon; 95.6% in the experiment with SNB-75 CNS; 97.9% in the experiment with SNB-19 CNS; 117% in the experiment with U251 CNS; 101% with PC-3 prostate. For the same compound, the growth in the experiment on SK-MEL-5 melanoma is 109%; in the experiment with UACC-62 melanoma, 95.1%; in the experiment with LOX IMVI melanoma, 105%; with SK-MEL-28 melanoma, 96.6%; in the experiment with EKVX NSCLC, 109%; in the experiment with SN12C renal it was 99.6%. Moreover, the growth is 97.5% in the experiment with UO-31 renal; 292% with TK-10 renal; 110% with ACHN renal; 129% with CAKI-1 renal; 90.6% in the experiment with A498 renal; 1.89% (active) in the experiment with CCRF-CEM leukemia. For the same compound, the growth in the experiment with MOLT-4 leukemia was 95%.

On to `COc1ccc2c(Nc3ccc(NS(C)(=O)=O)cc3)c3ccccc3nc2c1`, for which the growth was 1.84% (active) in the experiment with HCT-15 colon; -45.4% (active) in the experiment with HT29 colon; -15.8% (active) in the experiment on SNB-75 CNS; 13.2% in the experiment on SNB-19 CNS; 4.96% (active) in the experiment on U251 CNS; 6.89% (active) in the experiment with PC-3 prostate. Moreover, the growth was -94.6% (active) with SK-MEL-5 melanoma; -65.4% (active) in the experiment with UACC-62 melanoma; -5.18% (active) with LOX IMVI melanoma; -13.5% (active) in the experiment with SK-MEL-28 melanoma; 6.78% (active) in the experiment with EKVX NSCLC; 10.3% in the experiment on SN12C renal. Also, the growth in the experiment on UO-31 renal was -41.5% (active); in the experiment on TK-10 renal, 9.37% (active); in the experiment with ACHN renal, -3.55% (active); in the experiment on CAKI-1 renal it was -22.6% (active); in the experiment with CCRF-CEM leukemia it was 11%.

Take `c1ccc(C2CC(c3cccc(Nc4ccncc4)c3)=NN2c2ccccc2)cc1` (centres undefined): the growth with HCT-15 colon was -15.7% (active); with HT29 colon, 1.62% (active); in the experiment with SNB-75 CNS it was 77.3%; in the experiment with SNB-19 CNS, 89.1%; in the experiment with U251 CNS, 25.6%; with PC-3 prostate, 54.5%. Besides, the growth was 75.3% in the experiment with SK-MEL-5 melanoma; 96.8% in the experiment with UACC-62 melanoma; 43.7% in the experiment on LOX IMVI melanoma; -56.2% (active) in the experiment on SK-MEL-28 melanoma; 103% with SK-MEL-2 melanoma; 70.3% with UO-31 renal. Besides, the growth in the experiment on TK-10 renal is 98.9%; in the experiment on ACHN renal, 90.1%; with CAKI-1 renal, 61.8%; in the experiment with A498 renal, 83.2%; in the experiment with CCRF-CEM leukemia, 56.9%; with MOLT-4 leukemia it was 18%.

Turning to `CC(=O)CCSc1ccc(OC(C)=O)cc1`, the growth with HCT-15 colon was 101%; with HT29 colon it was 90.1%; in the experiment with SNB-75 CNS it was 86.8%; in the experiment on SNB-19 CNS, 97.8%; with U251 CNS, 95.3%; with PC-3 prostate, 83.8%. The growth was 96.1% in the experiment on SK-MEL-5 melanoma; 93.1% in the experiment on UACC-62 melanoma; 98.1% in the experiment on LOX IMVI melanoma; 107% in the experiment with SK-MEL-28 melanoma; 99.5% in the experiment on SK-MEL-2 melanoma; 101% in the experiment on SN12C renal. Moreover, the growth in the experiment with UO-31 renal was 87.3%; in the experiment on TK-10 renal, 96.3%; in the experiment on ACHN renal, 103%; with A498 renal, 95.8%; in the experiment with CCRF-CEM leukemia, 75.3%; in the experiment on MOLT-4 leukemia it was 94.1%.
